Compound activity (PubChem BioAssay)
Rows were chosen to be rich in hits. Some 17% of all compounds tested hit in one or more screens of this group.
TDP1 cell CPT – DT40-hTDP1 cell growth loss with CPT; chicken DT40 Tdp1-/-;hTDP1 cells + 20 nM CPT, ATP luminescence, 48 h; Potency, µM (series often up to 46.2 µM), hits mostly inhibitors; hit rate 12% among 420,000; AID 686979; also: nearly all actives have a fitted effect of over 55% in size
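Chicken DT40 Tdp1-/- cells stably complemented with human TDP1 were seeded at 400 cells/well in medium containing 20 nM camptothecin, exposed to pin-transferred compounds, and grown at 37 °C for at least 48 hr. Viability was read as ATP luminescence.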
TGFb inhibitor – TGF-b pathway inhibition. HepG2 CAGA-GFP TGF-b/SMAD3 reporter, GFP fluorescence, 18 h; TGF-beta stimulated, 500 pg/mL final. Potency, µM (top dose mostly 46.1 µM), most hits filed as inhibitors. hit rate 1.2% among 410,000; also: nearly all actives have a fitted effect of over 65% in size
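Using HEPG2 CAGA-GFP reporter cells at 1000 cells/well, we pinned test compounds, stimulated with recombinant TGF-beta (500 pg/mL final) and measured total well GFP after 18 h.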
HT1080 IDH1KD tx – HT-1080 IDH1 knockdown cell toxicity (counter line). HT-1080 IDH1 knockdown viability, ATP luminescence, 48 h. Potency, µM (highest dose often 46.1 µM), most hits filed as cytotoxic. hit rate 2% among 360,000. AID 686971
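Cytotoxicity counter-line: IDH1KD HT-1080, 48 h, CellTiter-Glo. Curves classed by r2, magnitude and activity.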
TDP1 cell noCPT – qHTS for Inhibitors of human tyrosyl-DNA phosphodiesterase 1 (TDP1): qHTS in cells in absence of CPT; DT40 Tdp1-/- hTDP1 cells, no CPT, ATP luminescence, 48 h; hit rate 15% among 420,000; Potency, µM (highest dose often 46.2 µM), actives largely listed as inhibitors; also: nearly all actives have a fitted effect of over 55% in size
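DT40 Tdp1-/-;hTDP1 cells, no CPT (DMSO vehicle only), 400 cells/well; compounds pin-transferred; ≥48 hr, 37 °C; CellTiter-Glo 30 min RT dark, luminescence read.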
HepG2 tox – kills HepG2 cells in TGF-b inhibitor counter-screen; Potency, µM (doses to about 46.1 µM), actives largely listed as cytotoxic; AID 588856; HepG2 CAGA-GFP viability, ATP luminescence, 18 h; hit rate 0.76% among 410,000
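CellTiter-Glo luminescence gave cytotoxicity after 18 hours at 37 degrees C. The cells were HepG2 CAGA-GFP in 1% FBS DMEM, stimulated with 500 pg/mL TGF-beta after compound addition. %Activity was normalised to no-cell wells (complete cell-killing) and DMSO (no toxicity), and curves were fitted and classified.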
HT1080-NT tox – kills 2HG-producing HT-1080-NT fibrosarcoma cells; Potency, µM (doses to about 46.1 µM), hits mostly cytotoxic; hit rate 1.6% among 360,000; AID 686970; HT-1080-NT fibrosarcoma viability, CellTiter-Glo ATP luminescence, 48 h;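 also: NT is the 2HG producing partner of a matched IDH1 knockdown line; nearly all actives have a fitted effect of over 55% in size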
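HT-1080-NT fibrosarcoma cells (2HG-overproducing), 750 cells/well in RPMI with 5% FBS, dosed after 2 h and incubated 48 h at 37C. CellTiter-Glo luminescence normalized to DMSO and no-cell wells; concentration-response curves fitted and classed.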
Numbers stand for hits; - = inactive; ? = inconclusive; . = not tested or not shown; [ ] = remark or other dose. Calls follow the shape of the dose curve; as a rule, active = well fitted curve in the direction sought with a large enough effect; inconclusive = small, poorly fitted or top-dose-only effect, or another doubt; inactive = no such curve, though single readings can be large; an effect the other way counts as inactive or inconclusive.

SMILES	TDP1 cell CPT	TGFb inhibitor	HT1080 IDH1KD tx	TDP1 cell noCPT	HepG2 tox	HT1080-NT tox
CCO[C@@H]1OC(C(=O)N2CCN(Cc3ccc4c(c3)OCO4)CC2)=C[C@H](c2ccc(C(F)(F)F)cc2)[C@H]1CCCO	16µM	?	?	21µM	-	?
COc1ccc(CCNc2ncnc3sc(C(=O)N(C)C)c(C)c23)cc1OC	-[9.04 µM]	.	.	-	.	.
FC(F)Sc1ccc(NC(=S)NC2CCCCC2)cc1	?	11µM	?	-	-	?
Cc1ccc(/C=C(\C#N)C(=O)Nc2ccc(Br)cc2)o1	-	.	.	-	-	.
C/C(=N\NC(=O)c1c(Br)c(C)nn1C)c1ccc(NC(=O)c2ccoc2C)cc1	-	-	-	23µM	-	-
Cc1c(Cl)cccc1NS(=O)(=O)c1ccc(NS(=O)(=O)c2ccc3c(c2)OCCO3)cc1	-	16µM	.	-	-	.
CC1CCCN(CCCNC(=O)c2ccc3c(c2)N(Cc2ccc(F)cc2)C(=O)c2ccccc2S3=O)C1 (stereo unspecified)	16µM	?	?	?	-	?
COc1ccc(CN2CCN(CC(O)Cn3c4ccccc4c4ccccc43)CC2)cc1 (stereo unspecified)	?	?	?	?	-	18µM
Cc1cccc(C)c1NS(=O)(=O)c1c(C(=O)N2CCCCC2)c(C)n(C)c1C	-	-	-	-	-	-
CCOC(=O)C1(Cc2ccc(OC)cc2)CCN(C(=O)c2sc(C)nc2C)CC1	26µM	-	-	23µM	-	-
NCc1ccccc1CC(=O)N[C@@H]1C(=O)N2C(C(=O)O)=C(CSc3nnnn3CC(=O)O)CS[C@H]12	-	.	.	-	.	.
Cc1ccc2nc(NC(=O)c3ccc(OCC4CCCO4)cc3)sc2c1 (stereo unspecified)	13µM	-	7.3µM	15µM	-	-
Cc1ccc(S(=O)(=O)N2C[C@H]3n4c(=O)ccc(=O)n4C[C@H](OC(=O)NCc4ccccc4)[C@@]3(O)C2)cc1	?	-	?	25.9µM	-	?
Cc1ccc(-c2nc3cc(Br)cnc3nc2-c2ccc(C)cc2)cc1	15µM	-	-	?	-	-
CCOC(=O)C1(Cc2ccc(Cl)cc2)CCN(C(=O)CCc2ccncc2)CC1	-	-	-	13µM	-	-
COc1ccccc1/C=N/NC(=O)CNC(=O)c1ccc(S(=O)(=O)N2CCCC2)cc1	-	-	-	-	-	-
CC1CCN(S(=O)(=O)c2ccc(NC(=O)c3ccccc3F)cc2)CC1	?	-	-	?	-	-
CN(CCOc1ccccc1)c1ccc(S(=O)(=O)N2CCCCC2)cn1	?	?	-	21µM	-	-
COc1ccc(Nc2nc(C)cc(=O)[nH]2)cc1	-	-	-	-	-	-
COc1ccc(CCNC(=O)C(=O)NCC2OCCN2C(=O)c2ccc(Cl)cc2)cc1OC (stereo unspecified)	-	-	-	-	-	-
COc1cc(/C=C(/C#N)c2nc3ccccc3[nH]2)ccc1OCC(=O)Nc1ccccc1C(C)C	4.61µM	?	-	5.8µM	-	-
Cc1cccc(NC(=O)COc2ccccc2C(=O)Nc2ccccc2)c1	?	.	-	?	.	-
Cn1c(-c2ccccc2)c(/C=N/NC(=O)c2cccnc2)c2ccccc21	-	-	?	23µM	-	-
Cc1ccc(NC(=O)CN2C(=O)NC3(CCCCCCC3)C2=O)cc1C	9.2µM	-	-	?	-	-
Cc1cc(N2CCCCC2)nc2ccc(NC(=O)c3ccc(F)cc3)cc12	21µM	?	.	15µM	-	.
Cc1nc(N)[nH]c(=O)c1CCCNc1ccc(CCCCC2(CCl)OCCO2)cc1	18µM	-	-	?	-	?
O=C(CSc1nc2ccccc2c(=O)n1NC(=O)Cc1ccccc1)NCc1ccccc1Cl	-	-	-	?	-	-
O=[N+]([O-])c1ccccc1S(=O)(=O)N1CCCc2ccccc21	-	?	-	?	-	-
C=CCc1cc(C=Nc2ccc(N3CCOCC3)cc2)cc(OCC)c1O	-	-	-	16.4µM	-	-
